Compounds with a hit are over-represented: about 3.1% of the library has one in this group of screens.
EPAC2 antag: validation of human EPAC2 antagonists | Q8WZA2 | EPAC2 Rap1B BODIPY-GDP exchange, fluorescence | Potency, µM (highest dose often 112 µM), usual class: inhibitors | 16,000 tested, 1.7% active; note: nearly all actives have a fitted effect of over 40% in size
Target sequence (Q8WZA2 whole entry, looked up): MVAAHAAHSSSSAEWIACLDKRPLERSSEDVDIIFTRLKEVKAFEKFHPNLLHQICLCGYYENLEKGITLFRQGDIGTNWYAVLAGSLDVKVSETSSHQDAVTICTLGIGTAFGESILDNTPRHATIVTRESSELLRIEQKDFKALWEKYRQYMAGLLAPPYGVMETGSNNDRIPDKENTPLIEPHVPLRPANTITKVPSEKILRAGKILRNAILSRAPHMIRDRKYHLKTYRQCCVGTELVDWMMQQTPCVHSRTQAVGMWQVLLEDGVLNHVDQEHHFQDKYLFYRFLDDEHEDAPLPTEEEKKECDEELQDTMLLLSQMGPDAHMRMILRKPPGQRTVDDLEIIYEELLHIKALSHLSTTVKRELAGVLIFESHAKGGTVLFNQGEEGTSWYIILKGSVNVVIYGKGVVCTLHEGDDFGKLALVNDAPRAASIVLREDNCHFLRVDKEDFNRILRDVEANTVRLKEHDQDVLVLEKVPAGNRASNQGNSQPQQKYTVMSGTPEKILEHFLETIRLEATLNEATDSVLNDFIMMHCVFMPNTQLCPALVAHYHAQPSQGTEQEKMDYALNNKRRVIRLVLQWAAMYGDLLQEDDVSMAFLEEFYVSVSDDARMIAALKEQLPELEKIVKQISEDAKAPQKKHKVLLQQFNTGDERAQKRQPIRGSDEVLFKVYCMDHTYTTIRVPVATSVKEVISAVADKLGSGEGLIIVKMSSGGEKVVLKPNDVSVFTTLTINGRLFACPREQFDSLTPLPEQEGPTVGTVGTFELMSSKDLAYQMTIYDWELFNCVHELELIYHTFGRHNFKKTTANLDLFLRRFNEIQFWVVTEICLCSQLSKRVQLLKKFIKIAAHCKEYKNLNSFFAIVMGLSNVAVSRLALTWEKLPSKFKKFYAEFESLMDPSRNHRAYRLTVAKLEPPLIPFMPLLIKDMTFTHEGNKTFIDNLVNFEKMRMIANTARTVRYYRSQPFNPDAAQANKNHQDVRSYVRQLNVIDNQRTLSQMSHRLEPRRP
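Normalized against a 6.5 mM cAMP agonist control, compounds were tested on 100 nM EPAC2 exchanging Rap1B-bound BODIPY-GDP (250 nM) for 50 uM GDP. Fluorescence drop (ex 480, em 540 nm) was tracked at room temperature over 30 min at 5-min intervals.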
EPAC1 ag val: validation of human EPAC1 agonists; 16,000 tested, 1% active; EPAC1 Rap1b BODIPY-GDP exchange, fluorescence; AID 1645883; Potency, µM, most hits filed as activators; note: nearly all actives have a fitted effect of over 70% in size
Numbers stand for hits; 0 = inactive; ? = inconclusive; ! = not confirmed by another sample. Calls come from the whole dose curve; as a rule, active = well fitted curve in the direction sought with a large enough effect; inconclusive = small, poorly fitted or top-dose-only effect, or another doubt; inactive = no such curve, though single readings can be large; an effect the other way counts as inactive or inconclusive.

SMILES | EPAC2 antag | EPAC1 ag val
NCCc1ccc(O)c(O)c1 | 0 | ?
Cn1cccc1C(=O)N1CCC[C@@]2(CCN(c3cccc(-c4ccccc4)c3)C2)C1 | 0 | 0
CO[C@H]1[C@H](NC(=O)c2ccsc2)c2ccccc2C12CCN(Cc1cc3ccccc3o1)CC2 | 0 | 0
Cc1cnc(SCc2ccccn2)nc1C1CCCN(C(=O)c2ccc3c(c2)OCO3)C1 (stereo unspecified) | 0 | 0
O=C(NCc1nnc2n1CCN(Cc1cccc(Cl)c1)CC2)c1cccc(F)c1 | 0 | 0
COc1ccc2[nH]cc(CCNc3ncnc4ccc(-c5ccccc5C#N)cc34)c2c1 | 0 | 112µM
CC(=O)C[C@H]1c2cc(F)cc(F)c2S(=O)(=O)N1C1CCN(Cc2ccccc2)CC1 | 0 | 0
Cc1cccc(C)c1N(CCCc1cccnc1)C(=O)C(C)N (stereo unspecified) | 0 | 0
Clc1ccccc1-c1nccc(-n2ccnc2)n1 | 0 | 0
COC(=O)N1CCC2(CCCN(c3cccc(-c4ccccc4)c3)C2)CC1 | 0 | 112µM
CN(C)c1ncc2nc(-c3cc(F)cc(F)c3)c(=O)n(Cc3cccs3)c2n1 | 0 | 112µM
CN(Cc1ccco1)c1ncnc2ccc(-c3ccc4c(c3)OCO4)cc12 | 35.5µM | 0
COc1ccccc1CNc1nc(-c2cccc(C#N)c2)nc2ccccc12 | 0 | 100µM
CCCCCCCCCCCCCCCC(=O)OC[C@@H](O)[C@H]1OC[C@H](O)[C@H]1O | 0 | 0
S=C(S)OC1CC2CC1C1CCCC21 (stereo unspecified) | 0 | 0
S=C(S)O[C@@H]1C[C@@H]2C[C@H]1[C@@H]1CCC[C@H]21 | 50µM | 0
COc1cccc(Cn2c(=O)c(-c3ccc(Cl)cc3)nc3cnc(N4CCNCC4)nc32)c1 | 50.1µM | ?
CCOC(=O)C1=C(C)NC(=S)NC1c1cccc(O)c1 (stereo unspecified) | 0 | 0
COCCn1c(=O)c(-c2cccc(C#N)c2)nc2cnc(Nc3ccccc3)nc21 | 0 | 112µM
CC1(C)[C@@H](O[C@H]2O[C@H](C(=O)O)[C@@H](O)[C@H](O)[C@H]2O[C@@H]2O[C@H](C(=O)O)[C@@H](O)[C@H](O)[C@H]2O)CC[C@]2(C)[C@H]3C(=O)C=C4[C@@H]5C[C@@](C)(C(=O)O)CC[C@]5(C)CC[C@@]4(C)[C@]3(C)CC[C@@H]12 | ? | 0
CC[C@H]1OC(=O)[C@H](C)[C@@H](O[C@H]2C[C@@](C)(OC)[C@@H](O)[C@H](C)O2)[C@H](C)[C@@H](O[C@@H]2O[C@H](C)C[C@H](N(C)C)[C@H]2O)[C@](C)(O)C[C@@H](C)[C@@H]2N[C@@H](COCCOC)O[C@@H]([C@H]2C)[C@]1(C)O | 0 | 0
COC(=O)C1=C(C)NC(C)=C(C(=O)O[C@H]2CCN(Cc3ccccc3)C2)[C@H]1c1cccc([N+](=O)[O-])c1 | 0 | ?
Nc1nc2c(nc(Br)n2[C@@H]2O[C@H]3COP(=O)(O)O[C@H]3[C@@H]2O)c(=O)[nH]1 | 0 | 0
c1ccc(-c2onc(-c3ccco3)c2-c2ccc3c(c2)OCO3)cc1 | 0 | 112µM
C[C@]12CC[C@@H]3c4ccc(O)cc4CC[C@H]3[C@@H]1CC[C@@H]2OC(=O)CCC1CCCC1 | 0 | ?
SMILES | EPAC2 antag | EPAC1 ag val
CN(C)c1ncc2nc(-c3cccs3)c(=O)n(C3CC3)c2n1 | 0 | 100µM
O=C(c1csnn1)N1CCC2(CC1)CN(c1ccccc1)C2 | 0 | 0
CCCN1CCC(=O)N([C@H](COc2ccccc2)CC(C)C)CC1 | 0 | 0
COc1cccc(Nc2ncc3nc(-c4ccc(F)cc4)c(=O)n(C)c3n2)c1 | 0 | 0
COc1cccc(Nc2ncc3nc(-c4cc(F)cc(F)c4)c(=O)n(CCC#N)c3n2)c1 | ? | 112µM
CC(C)C[C@@H]1NC(=O)[C@H](CCCN)NC(=O)[C@H](C(C)C)NC(=O)[C@@H]2CCCN2C(=O)[C@@H](Cc2ccccc2)NC(=O)[C@H](CC(C)C)NC(=O)[C@H](CCCN)NC(=O)[C@H](C(C)C)NC(=O)[C@@H]2CCCN2C(=O)[C@@H](Cc2ccccc2)NC1=O | ? | 0
CN(Cc1ccco1)c1ncnc2ccc(-c3ccccc3Cl)cc12 | 40µM | ?
CC[C@H](C)[C@H]1O[C@]2(CC[C@@H]1C)C[C@@H]1C[C@@H](C/C=C(\C)[C@@H](O[C@H]3C[C@H](OC)[C@@H](O[C@H]4C[C@H](OC)[C@@H](O)[C@H](C)O4)[C@H](C)O3)[C@@H](C)/C=C/C=C3\CO[C@@H]4[C@H](O)C(C)=C[C@@H](C(=O)O1)[C@]34O)O2 | 0 | 0
Cc1c(C(=O)N2CC3CCC2C3)sc2ncnc(NCCc3ccccn3)c12 (stereo unspecified) | 0 | 0
O=c1c2ccccc2oc2ccc(Oc3ccccc3)cc12 | ? | 100µM
COc1ccc2c(c1)OCC(Cc1ccc(OC)c(OC)c1)C2O (stereo unspecified) | ? | 0
COc1ccccc1CNc1nc(-c2ccc3c(c2)OCO3)nc2ccccc12 | 0 | 100µM
CC(=C\c1ccccc1)/C=C1/SC(=S)N(CC(=O)O)C1=O | ? | 0
CCCCC[C@H](O)C=C[C@H]1[C@H](O)CC(=O)[C@H]1CCCCCCC(=O)O | 56.2µM | 0
Cc1cccc(CNc2nc(-c3cccc(NS(C)(=O)=O)c3)nc3ccccc23)c1 | 0 | ?
COC(=O)C1=C(C)NC(C)=C(C(=O)OCCCN2CCC(c3ccccc3)(c3ccccc3)CC2)C1c1cccc([N+](=O)[O-])c1 (stereo unspecified) | 0 | 112µM!
COc1ccccc1-c1ccnc(-n2ncc(C(=O)N(C)C(C)c3nc(C)cs3)c2C2CC2)n1 (stereo unspecified) | 0 | 0
COc1ccc(OC)c(-c2ccc(O)c(CN3CCc4c([nH]c5ccccc45)C3)c2)c1 | 0 | 0
C[C@@H]1CN(Cc2ccc3c(c2)CN(Cc2coc4ccccc4c2=O)CCO3)C[C@H](C)O1 | 0 | 0
COc1ccc2c(c1)CCc1cnc(-n3ncc(C(=O)NCCCc4ccncc4)c3C)nc1-2 | 0 | 0
COc1ccccc1-c1nc(N(C)Cc2ccco2)c2ccccc2n1 | ? | 0
CO/N=C(\C(=O)N[C@@H]1C(=O)N2C(C(=O)O)=C(CSc3nc(C)c(CC(=O)O)s3)CS[C@H]12)c1csc(N)n1 | 0 | 0
Nc1ccc(O)cc1 | ? | 0
CSc1ncccc1C(=O)NCC1Cc2cc(-c3cnccn3)cc(Cl)c2O1 (stereo unspecified) | ? | 0
COc1cccc(Cn2c(=O)c(-c3ccccc3)nc3cnc(N4CCN(C)CC4)nc32)c1 | 0 | 0
SMILES | EPAC2 antag | EPAC1 ag val
CN(C)c1ncc2nc(CCc3ccccc3)c(=O)n(Cc3cccs3)c2n1 | 0 | 112µM
COc1ccccc1C1CN(Cc2c(C)nc3sccn23)Cc2ccccc2O1 (stereo unspecified) | 0 | 0
COc1cccc(Nc2ncc3nc(-c4cn(C)c5ccccc45)c(=O)n(C[C@H]4CCCO4)c3n2)c1 | 0 | 112µM
COCCn1c(=O)c(-c2ccc(OC)cc2)nc2cnc(Nc3cccc(OC)c3)nc21 | ? | 112µM
COc1ccccc1CNc1nc(-c2cccc(NS(C)(=O)=O)c2)nc2ccccc12 | 0 | 100µM
COc1cc(C)c(/C=C/C(C)=C/C=C/C(C)=C/C(=O)O)c(C)c1C | 25.1µM! | 0
O=C(NNCS(=O)(=O)O)c1ccncc1 | 0 | 56.2µM
Cc1nc2cc(NC(=O)[C@@H]3C[C@@H](Sc4ccccn4)CN3Cc3cccc(Cl)c3)ccc2s1 | 0 | 0
CCn1nc(C)cc1C(=O)NCC1Cc2cc(C)cc(-c3ccccc3C(=O)OC)c2O1 (stereo unspecified) | ? | 0
COc1cccc(-c2nc(NCc3ccc(OC)cc3OC)c3ccccc3n2)c1 | 0 | ?
O=S(=O)(O)c1ccc2c(N=Nc3ccc(S(=O)(=O)O)c4ccccc34)c(O)c(S(=O)(=O)O)cc2c1 | 50µM | 0
